Measured values from ChEMBL document CHEMBL3988442, “University of Dundee, Small-Polar-MMV Screening Library” (2021).
Among all 38,000 compounds or so, about 1,200 (3.2%) showed an effect of 50% or more. The median lay at about -58%. The entries come from a sample that favours strong results as a whole.

Tested on: Plasmodium falciparum
Experiment: Calibr Malaria Delayed Death Assay SOP
Assay type: functional, organism-based
Set-up: scale not given: in the data most compounds retested in dose-response had high values
Details: concentration 4.99e-06 (unit not given; other assays of the set use mol/L)

Row | SMILES | Percent Effect [%]
1 | CN(Cc1ccncc1)C1COC2(CCN(Cc3ccco3)CC2)C1.O=C(O)C(F)(F)F.O=C(O)C(F)(F)F.O=C(O)C(F)(F)F (configuration not stated) | -70.95
2 | CCN(C)CC1CCN(C(=O)Nc2ccc(C)cc2)C1 (configuration not stated) | -13.91
3 | COC(=O)N1CCC(NC(=O)N2CCCC2c2ccsc2)CC1 (configuration not stated) | -44.77
4 | Cc1ccc(CN2CCCC3(CCN(Cc4ccc(C)o4)C3)C2)o1 (configuration not stated) | 14.98
5 | CC(C)(C)OC(=O)N1CCN(C(=O)c2cnn3c2OCCC3)CC1 | -73.8
6 | C=C(C)CNCC1(O)CCCN(Cc2ccc(F)c(F)c2)C1=O (configuration not stated) | -91.62
7 | Cc1nonc1OCCNC(=O)CCCc1ccc(Cl)cc1 | -154.2
8 | Cc1cc(C[C@@H]2CCC[C@H]2NCc2ccc(C(F)(F)F)cc2)on1.O=C(O)CC(O)(CC(=O)O)C(=O)O | -14.83
9 | COCC(=O)N1CCC2(COCc3c(C)nc(N(C)C)nc32)C1 (configuration not stated) | -113.3
10 | COCCC1COC2(CCN(C(=O)c3cccn3C)CC2)C1 (configuration not stated) | -157.5
11 | O=c1[nH][nH]cc1-c1ccnc(NCCc2ccc(F)cc2)n1 | -53.75
12 | CCOC(=O)Cc1csc(NC(=O)c2cc(=O)c(OC)c[nH]2)n1 | -55.6
13 | Cc1ncc(CN(C)CC(O)c2cccc(C(F)(F)F)c2)s1 (configuration not stated) | 53.4
14 | COCC(O)CN1CCC(=O)N(CC(=O)C(C)(C)C)Cc2ccccc21 (configuration not stated) | 3.723
15 | CC(C)n1ccnc1C1CCN(C(=O)c2ccccc2)CC1 | -13.68
16 | Cc1cc(CN2C[C@@H]3COC[C@@H](C(=O)N4CCCCO4)[C@@H]3C2)no1.O=C(O)C(F)(F)F | -37.6
17 | Cn1cc(-c2ncnc3c2CCN(C(=O)c2cnccn2)CC3)cn1 | -80.91
18 | COC(=O)c1cc(OC)c(OC)cc1NCc1c(C)noc1C | -119.4
19 | COCCN(C)C[C@@H]1CN(C(=O)c2ccc(SC)cc2)C[C@@H]1CO | -5.304
20 | Cc1ccc(SC2CCCC2)c(C(=O)NCc2n[nH]c(=O)[nH]2)c1 | -25.99
21 | CN(CC(N)=O)Cc1cc(Cl)cc2cccnc12 | -110.1
22 | Cc1ccc(CN2CC3(CCN(C(=O)Cc4ccc(Cl)cc4)C3)C2)o1 | -2.786
23 | CSCC(=O)N1CCc2nc(C)nc(NCc3ccccc3)c2CC1 | -13.73
24 | I.c1cc2c(cc1C1(CNC3=NCCN3)CCCC1)OCCO2 | 80.88
25 | Cc1ncsc1CNC(=O)NCC1(c2ccc3c(c2)OCO3)CC1 | -37.92
26 | Cc1cnc(CN2CCN(c3ccnc(-c4ccccc4)n3)CC2)cn1 | -117.9

Row | SMILES | Percent Effect [%]
27 | c1ccc(C2CN(C3CC3)CC3(CCN(Cc4cscn4)CC3)C2)cc1 (configuration not stated) | 80.59
28 | CC(NC(=O)CSCC(N)=O)c1ccc(Oc2ccccc2)cc1 (configuration not stated) | -26.87
29 | CCn1ncc(Cl)c1CN(C)C(=O)CCn1ncc(Br)c1C | -15.28
30 | CC(C(=O)N1CCc2sccc2C1)N1CCC(N2CCCC2)CC1 (configuration not stated) | 51.04
31 | O=C(O)C1(O)CCN(c2ccnc3c(C(F)(F)F)cccc23)CC1 | -178.3
32 | Cc1nc(C(=O)N2CCN(S(C)(=O)=O)CC2)c(-c2ccccc2)s1 | -18.55
33 | CN1CCN(c2ccc(NC(=O)c3cccs3)c(C(F)(F)F)c2)CC1 | 73.25
34 | O=C(NCC1(O)CCOC1)NCC1(c2ccccc2Cl)CC1 (configuration not stated) | 1.417
35 | CCC(=O)NC(CC)c1ccccc1C (configuration not stated) | -70.92
36 | Cc1nc2c(c(NCC(O)c3ccccc3Cl)n1)CCNCC2 (configuration not stated) | 26.14
37 | COc1ccc2c(ccn2CCC(=O)/N=c2\[nH]nc(C3CCCO3)s2)c1 (configuration not stated) | -157
38 | OC1(CN2CCc3nnc(Cc4cccnc4)n3CC2)CCCNC1 (configuration not stated) | -87.58
39 | COc1ncccc1CNC(=O)C1=NN(c2ccccc2)C(=O)CN1 | -51.2
40 | Cc1nn(C)c2nc(NCCCN3CCCC(CO)C3)sc12 (configuration not stated) | -120
41 | O=C1CC(c2ccccc2F)c2c(n(C3CCCC3)[nH]c2=O)N1 (configuration not stated) | -93.23
42 | Cc1noc(C(C)C)c1C(=O)NCCCOC(C)C | -142.4
43 | CCCn1ncc(-c2ccnc(N[C@@H]3C[C@@H]4CC[C@H]3C4)n2)c1C | -33.21
44 | NCCc1nc(N(Cc2cncs2)C2CC2)c2ccccc2n1 | -36.69
45 | CC(C)(C)OC(=O)N1CCCN(Cc2ccon2)c2ccccc21 | 84.05
46 | COc1ccccc1CCNC(=O)N1CCC(n2cncn2)CC1 | -50.18
47 | CC(C(=O)NCc1ccco1)N1CCN(Cc2nccn2C)CC1 (configuration not stated) | -39.34
48 | COc1cccc(-c2n[nH]cc2CNC2CCCN(C)C2)c1 (configuration not stated) | -88.31
49 | CCCc1ccc(OCCNCc2ccco2)c(OC)c1.Cl | 50.1
50 | CCN1CCC2(CC1)CC(NCc1cccs1)c1ccccc1O2.O=C(O)C(F)(F)F.O=C(O)C(F)(F)F (configuration not stated) | 85.8
51 | NC(=O)NC(=O)CCN1CCCC1c1cccc2c1OCCO2 (configuration not stated) | 22.71
52 | CCOc1ccc2nc(CN3CCC(CNC(C)=O)C3)ccc2c1 (configuration not stated) | 36.59

Row | SMILES | Percent Effect [%]
53 | CCC(NC(N)=O)c1ccccc1OCC(=O)N1CCCC1 (configuration not stated) | -42
54 | O=C(CCc1ccccc1)NCC1CCN(Cc2ccccc2)CC1 | 43.31
55 | CCc1nc(CNc2ccc(F)c(F)c2)no1 | -20.9
56 | CN(Cc1ccco1)[C@@H]1CN(Cc2ccncc2)C[C@@H]2CCCO[C@@H]21.O=C(O)C(F)(F)F.O=C(O)C(F)(F)F.O=C(O)C(F)(F)F | 7.341
57 | Cc1nc2n(n1)CC(NCc1c(Cl)ccc3cccnc13)CC2 (configuration not stated) | -131.5
58 | O=C(c1c[nH]nn1)N1CCCC1C1CCCCC1 (configuration not stated) | 48.49
59 | CCOCCCn1c(NC(=O)c2cc(C)no2)nc2ccccc21 | -48.09
60 | CN1CCOC(CNCC(=O)NCCC2=CCCCC2)C1 (configuration not stated) | -80.77
61 | COc1ccccc1CN1CC(O)CN(C(=O)OCC(C)C)CC1=O (configuration not stated) | -17.94
62 | Cc1cc(C)n(CC2CN(CC3CCCC3)CCO2)n1 (configuration not stated) | -35.36
63 | Cc1ncc(CN(C)CC(O)c2ccc(OC(F)(F)F)cc2)s1 (configuration not stated) | 62.45
64 | Cc1cc(N2CCC(NC(C)Cc3ccsc3)CC2)nc(C)n1 (configuration not stated) | 85.1
65 | O=C(Nc1cccc2c1CCCC2)c1cccnc1N1CCCNCC1 | 53.52
66 | Cc1ccc([C@]2(O)CC[C@H]3CN(Cc4cccnc4)C[C@H]32)nc1 | -69.34
67 | O=C(NCC1CCN(CCc2ccccc2)C1)c1cc(Cl)c[nH]1 (configuration not stated) | 64.57
68 | N#Cc1c(CN2CCCC2Cn2cccn2)cn2ccccc12 (configuration not stated) | -64.03
69 | Cc1ncoc1C(=O)N1CC[C@@H](O)[C@@H](O)[C@H](N2CCC(F)(F)CC2)C1 | -177.2
70 | O=C(CN1CCc2cncnc2C1)NCCOc1cccc(Cl)c1 | -29.73
71 | CC(=O)N1CCCN(S(=O)(=O)c2cc3ccccc3o2)CC1 | -136.3
72 | COc1cccc(C(c2c(C)n[nH]c2O)c2c(C)n[nH]c2O)c1OC | -4.815
73 | Cn1ccnc1SCCNC1CCN(c2nc3ccccc3s2)CC1 | 58.02
74 | Cc1csc2c(N3CCC(Cn4cc(C(C)(C)O)nn4)CC3)ncnc12 | -16.92
75 | Cc1cnc(C(=O)N2CCCC(n3cccn3)C2)cn1 (configuration not stated) | -66.69
76 | c1ccc(CN2CCCC2)c(CNc2cncc3nnnn23)c1 | 60.42
77 | COc1ncccc1CN1CC[C@H]2[C@H]1CCN2CCN(C)C.O=C(O)C(F)(F)F.O=C(O)C(F)(F)F.O=C(O)C(F)(F)F.O=C(O)C(F)(F)F | 52.47
78 | O=C(CCCNC(=O)C1CCCO1)Nc1ccc(Cl)cc1 (configuration not stated) | -38.58

Row | SMILES | Percent Effect [%]
79 | CCOCC(O)CN1CCN(C(=O)c2ccccc2Cl)CC1 (configuration not stated) | -98.46
80 | Cl.NC(Cc1nc(-c2ccccc2)no1)c1ccccc1 (configuration not stated) | -266.4
81 | Cn1cc(N2CCC3(CCCN(C(=O)c4ccnn4C)C3)C2=O)cn1 (configuration not stated) | -100.5
82 | Cc1ccc(S(=O)(=O)N2CCCCC(N3CCN(C)CC3)C2)cc1F (configuration not stated) | 37.26
83 | CCn1cc(NS(=O)(=O)c2ccc(Br)s2)c(C(=O)NCC(C)C)n1 | -19.45
84 | CC(C)c1noc(C2CCN(C(=O)c3cccs3)CC2)n1 | -59
85 | CCOc1cc(CN(C)CCCO)ccc1OC(F)F | -85.19
86 | O=C(Cc1n[nH]c(-c2cncc(Br)c2)n1)NCc1cccnc1 | -11.15
87 | CCCN1C(=O)CC(N2CCN(c3ccc(F)cc3)CC2)C1=O (configuration not stated) | -22.99
88 | Cc1ccc(C)c(CSc2nnc([C@@H](N)C(C)C)o2)c1.Cl | -98.07
89 | O=C(O)C(F)(F)F.O=C(O)C(F)(F)F.O=C(O)C(F)(F)F.c1cnc(N2CCC3(CCN(Cc4cccnc4)CC3)CC2)nc1 | -79.89
90 | CC(CNC(=O)c1ccco1)N1CCc2sccc2C1 (configuration not stated) | -89.83
91 | Fc1ccc2c(c1)C1(CCNCC1)CC2OCC1CC1 (configuration not stated) | 69.13
92 | CC(C(=O)Nc1cccc(Cl)c1SC(F)F)S(C)(=O)=O (configuration not stated) | -87.5
93 | CC(C)Cc1cc(C(=O)NCC2CCCN(Cc3ccco3)C2)on1 (configuration not stated) | -23.35
94 | COc1ccc(Cl)cc1NC(=O)N1CCc2nc(NC(C)=O)sc2C1 | -92.85
95 | Cc1sc(NS(=O)(=O)c2ccccc2)nc1C(=O)NC1CC1 | -59.95
96 | O=C(NC1CCCN(CCCc2ccccc2)C1)C1=CCCCC1 (configuration not stated) | -1.379
97 | COc1ccc(NC(=O)c2nc(C)sc2C)cn1 | -37.98
98 | CCN(CC1CCCN(CCc2cccc(OC)c2)C1)C(=O)CO (configuration not stated) | 28.13
99 | O=C(NCCc1nnc2n1CCC2)NC1(c2cccc(F)c2)CC1 | -62.64
100 | O=c1cc(CN(Cc2ccco2)C2CC2)nc2ccc(Br)cn12 | -50.29
101 | COc1ccc(CN2CC[C@@H](O)[C@@H]2Cc2ccccc2)cc1.O=C(O)C(F)(F)F | 80.27
102 | COCCn1ccnc1CN1CCc2[nH]cnc2C1c1cccc(O)c1 (configuration not stated) | -80.26
